Measured values from the supplement of paper PMC11732987, “Enantioselective OTUD7B fragment discovery through chemoproteomics screening and high-throughput optimisation” (Communications Chemistry, 2025).

Columns and labels:
Test in all cases: log2 ratio of Biotin-Ahx-Ub-VS probe labelling (fragment/DMSO); higher = less target engagement (more negative = stronger competition), active = hit call of the paper (q ≤ 0.05, log2 ratio ≤ -1)
Settings in all cases: compound concentration: 200 uM; treatment time: 3 h
[1] = biological target: USP34 (UniProt Q70CQ2)
Chain of USP34 (Q70CQ2 whole entry, the tested form may be a part): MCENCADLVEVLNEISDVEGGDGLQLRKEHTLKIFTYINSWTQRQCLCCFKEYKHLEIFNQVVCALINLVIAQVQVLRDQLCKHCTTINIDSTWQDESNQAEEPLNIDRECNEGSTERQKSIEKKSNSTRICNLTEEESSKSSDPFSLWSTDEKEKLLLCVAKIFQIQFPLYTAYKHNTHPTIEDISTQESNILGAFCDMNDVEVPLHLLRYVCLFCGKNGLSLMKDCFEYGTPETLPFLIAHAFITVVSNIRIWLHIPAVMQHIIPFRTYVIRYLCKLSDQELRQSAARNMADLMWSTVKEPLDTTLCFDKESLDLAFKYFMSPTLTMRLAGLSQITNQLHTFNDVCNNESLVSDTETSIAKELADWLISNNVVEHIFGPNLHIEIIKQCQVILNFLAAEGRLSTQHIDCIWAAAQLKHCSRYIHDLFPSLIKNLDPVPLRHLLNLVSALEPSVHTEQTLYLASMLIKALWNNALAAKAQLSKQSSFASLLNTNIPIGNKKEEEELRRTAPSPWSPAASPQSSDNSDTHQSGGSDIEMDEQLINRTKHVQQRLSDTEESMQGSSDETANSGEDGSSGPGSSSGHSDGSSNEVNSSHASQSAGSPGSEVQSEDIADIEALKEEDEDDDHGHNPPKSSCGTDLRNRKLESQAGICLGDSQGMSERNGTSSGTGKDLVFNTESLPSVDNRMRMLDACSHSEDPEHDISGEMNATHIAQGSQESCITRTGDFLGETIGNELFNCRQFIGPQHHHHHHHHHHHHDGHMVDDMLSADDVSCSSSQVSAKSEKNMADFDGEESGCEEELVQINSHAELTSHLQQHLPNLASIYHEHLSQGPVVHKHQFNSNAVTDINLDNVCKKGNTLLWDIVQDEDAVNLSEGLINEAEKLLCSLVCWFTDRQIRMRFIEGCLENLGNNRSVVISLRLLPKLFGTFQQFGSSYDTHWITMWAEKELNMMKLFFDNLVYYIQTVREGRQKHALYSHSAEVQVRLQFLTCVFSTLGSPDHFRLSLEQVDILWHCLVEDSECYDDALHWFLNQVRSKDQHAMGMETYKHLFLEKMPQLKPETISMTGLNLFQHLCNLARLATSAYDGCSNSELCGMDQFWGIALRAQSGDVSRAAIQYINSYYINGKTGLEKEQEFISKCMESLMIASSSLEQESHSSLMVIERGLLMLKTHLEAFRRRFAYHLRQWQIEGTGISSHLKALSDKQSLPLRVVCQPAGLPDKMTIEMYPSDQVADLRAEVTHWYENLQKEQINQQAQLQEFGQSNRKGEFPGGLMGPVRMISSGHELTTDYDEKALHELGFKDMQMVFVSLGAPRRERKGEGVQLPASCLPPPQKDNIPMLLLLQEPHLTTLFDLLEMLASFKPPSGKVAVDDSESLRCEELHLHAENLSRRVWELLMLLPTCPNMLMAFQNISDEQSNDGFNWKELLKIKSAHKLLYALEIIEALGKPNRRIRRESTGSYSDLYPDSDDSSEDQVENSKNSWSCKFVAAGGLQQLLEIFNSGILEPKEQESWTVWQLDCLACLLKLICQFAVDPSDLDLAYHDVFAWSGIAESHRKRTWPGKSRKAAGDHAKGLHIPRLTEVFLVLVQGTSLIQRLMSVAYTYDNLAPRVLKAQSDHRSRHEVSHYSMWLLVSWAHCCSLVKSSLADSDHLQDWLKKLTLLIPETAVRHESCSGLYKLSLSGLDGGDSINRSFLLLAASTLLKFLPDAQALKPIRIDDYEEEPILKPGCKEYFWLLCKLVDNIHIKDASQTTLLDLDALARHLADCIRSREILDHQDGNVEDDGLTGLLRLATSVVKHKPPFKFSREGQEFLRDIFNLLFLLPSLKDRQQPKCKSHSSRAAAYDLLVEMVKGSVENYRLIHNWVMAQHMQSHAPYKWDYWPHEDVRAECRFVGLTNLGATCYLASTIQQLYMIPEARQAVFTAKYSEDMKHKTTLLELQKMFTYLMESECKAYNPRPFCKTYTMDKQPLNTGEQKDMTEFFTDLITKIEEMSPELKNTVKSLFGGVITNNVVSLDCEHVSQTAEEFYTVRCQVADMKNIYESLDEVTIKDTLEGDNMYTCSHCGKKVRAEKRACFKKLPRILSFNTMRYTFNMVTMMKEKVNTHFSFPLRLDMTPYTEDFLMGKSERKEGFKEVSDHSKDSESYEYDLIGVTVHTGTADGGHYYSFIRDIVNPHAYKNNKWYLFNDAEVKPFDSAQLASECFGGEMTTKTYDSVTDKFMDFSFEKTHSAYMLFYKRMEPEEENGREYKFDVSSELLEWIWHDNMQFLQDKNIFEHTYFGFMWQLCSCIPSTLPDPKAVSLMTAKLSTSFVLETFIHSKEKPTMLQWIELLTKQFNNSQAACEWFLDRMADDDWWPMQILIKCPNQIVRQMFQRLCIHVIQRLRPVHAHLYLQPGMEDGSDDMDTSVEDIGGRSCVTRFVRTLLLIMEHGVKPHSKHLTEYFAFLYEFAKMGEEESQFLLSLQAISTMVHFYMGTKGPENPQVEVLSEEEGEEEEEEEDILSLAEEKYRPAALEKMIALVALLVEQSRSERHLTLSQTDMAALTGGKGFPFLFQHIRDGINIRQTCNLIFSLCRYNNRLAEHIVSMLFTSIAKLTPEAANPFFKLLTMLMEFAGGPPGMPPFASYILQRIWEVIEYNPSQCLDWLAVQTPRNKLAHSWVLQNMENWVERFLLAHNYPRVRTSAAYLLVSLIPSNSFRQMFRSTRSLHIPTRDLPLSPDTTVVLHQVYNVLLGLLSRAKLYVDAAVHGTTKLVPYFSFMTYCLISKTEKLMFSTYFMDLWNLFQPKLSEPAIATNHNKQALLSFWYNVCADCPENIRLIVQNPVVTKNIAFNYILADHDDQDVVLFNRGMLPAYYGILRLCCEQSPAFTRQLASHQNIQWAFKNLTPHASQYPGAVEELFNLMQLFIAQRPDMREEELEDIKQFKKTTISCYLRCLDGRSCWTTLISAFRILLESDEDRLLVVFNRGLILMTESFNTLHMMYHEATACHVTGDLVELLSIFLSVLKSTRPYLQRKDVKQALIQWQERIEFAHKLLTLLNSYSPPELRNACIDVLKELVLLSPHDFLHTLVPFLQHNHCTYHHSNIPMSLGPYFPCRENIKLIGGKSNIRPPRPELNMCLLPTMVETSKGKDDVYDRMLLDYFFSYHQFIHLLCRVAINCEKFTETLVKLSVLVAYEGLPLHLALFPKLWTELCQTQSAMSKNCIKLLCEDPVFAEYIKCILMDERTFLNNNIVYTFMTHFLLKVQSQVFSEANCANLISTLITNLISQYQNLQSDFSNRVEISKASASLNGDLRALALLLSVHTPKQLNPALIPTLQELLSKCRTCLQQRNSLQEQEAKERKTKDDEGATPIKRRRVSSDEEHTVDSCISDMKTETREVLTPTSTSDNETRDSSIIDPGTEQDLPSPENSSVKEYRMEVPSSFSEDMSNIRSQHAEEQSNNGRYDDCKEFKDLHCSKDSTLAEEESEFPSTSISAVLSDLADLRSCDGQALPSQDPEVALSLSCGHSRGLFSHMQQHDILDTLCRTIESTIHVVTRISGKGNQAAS
Outline: (§1)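 HEK293T lysate in Tris/CHAPS/IGEPAL buffer with protease inhibitors (495 µg per sample) was given fragment at 200 µM or vehicle for 3 h, in triplicate. It then received Biotin-Ahx-Ub-VS at 0.5 µM final for 1 h. Labelled DUBs were NeutrAvidin-enriched, digested with LysC and trypsin, and run by diaPASEF LC-MS/MS. Values are average log2 fragment/vehicle ratios by unpaired t-test on global-median-normalised Spectronaut quantities of proteins with ≥2 unique peptides.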

[2] = biological target: T1, USP36 (UniProt Q9P275)
T1 sequence (whole entry): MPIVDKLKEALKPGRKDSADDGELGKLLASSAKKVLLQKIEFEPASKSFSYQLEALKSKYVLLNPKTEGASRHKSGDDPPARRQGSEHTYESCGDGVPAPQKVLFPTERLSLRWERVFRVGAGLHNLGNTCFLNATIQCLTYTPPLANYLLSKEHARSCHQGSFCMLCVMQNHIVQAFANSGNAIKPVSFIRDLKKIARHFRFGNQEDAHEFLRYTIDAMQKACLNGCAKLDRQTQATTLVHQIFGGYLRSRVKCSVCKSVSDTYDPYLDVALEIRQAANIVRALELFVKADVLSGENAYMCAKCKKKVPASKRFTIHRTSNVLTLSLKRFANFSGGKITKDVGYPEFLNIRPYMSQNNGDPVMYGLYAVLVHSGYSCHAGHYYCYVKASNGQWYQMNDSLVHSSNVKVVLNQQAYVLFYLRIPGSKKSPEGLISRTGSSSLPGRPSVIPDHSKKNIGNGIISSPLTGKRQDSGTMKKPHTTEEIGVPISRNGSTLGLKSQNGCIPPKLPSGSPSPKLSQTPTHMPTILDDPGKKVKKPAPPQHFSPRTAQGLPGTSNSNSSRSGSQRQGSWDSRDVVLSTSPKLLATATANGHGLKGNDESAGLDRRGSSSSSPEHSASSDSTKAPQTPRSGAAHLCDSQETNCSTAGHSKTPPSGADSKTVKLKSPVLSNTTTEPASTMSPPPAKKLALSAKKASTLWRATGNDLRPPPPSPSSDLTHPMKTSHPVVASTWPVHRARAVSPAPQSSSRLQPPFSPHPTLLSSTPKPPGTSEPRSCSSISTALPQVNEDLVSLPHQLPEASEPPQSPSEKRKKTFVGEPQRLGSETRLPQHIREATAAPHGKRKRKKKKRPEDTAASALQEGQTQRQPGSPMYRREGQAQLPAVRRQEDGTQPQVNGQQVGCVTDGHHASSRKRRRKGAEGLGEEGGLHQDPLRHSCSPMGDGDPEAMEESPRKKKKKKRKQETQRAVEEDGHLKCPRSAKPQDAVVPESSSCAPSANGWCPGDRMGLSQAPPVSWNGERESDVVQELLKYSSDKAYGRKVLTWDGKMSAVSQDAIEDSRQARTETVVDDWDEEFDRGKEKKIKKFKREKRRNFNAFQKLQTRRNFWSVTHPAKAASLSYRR
Outline: as §1

[3] = biological target: T2, USP38 (UniProt Q8NB14)
T2 sequence (whole entry): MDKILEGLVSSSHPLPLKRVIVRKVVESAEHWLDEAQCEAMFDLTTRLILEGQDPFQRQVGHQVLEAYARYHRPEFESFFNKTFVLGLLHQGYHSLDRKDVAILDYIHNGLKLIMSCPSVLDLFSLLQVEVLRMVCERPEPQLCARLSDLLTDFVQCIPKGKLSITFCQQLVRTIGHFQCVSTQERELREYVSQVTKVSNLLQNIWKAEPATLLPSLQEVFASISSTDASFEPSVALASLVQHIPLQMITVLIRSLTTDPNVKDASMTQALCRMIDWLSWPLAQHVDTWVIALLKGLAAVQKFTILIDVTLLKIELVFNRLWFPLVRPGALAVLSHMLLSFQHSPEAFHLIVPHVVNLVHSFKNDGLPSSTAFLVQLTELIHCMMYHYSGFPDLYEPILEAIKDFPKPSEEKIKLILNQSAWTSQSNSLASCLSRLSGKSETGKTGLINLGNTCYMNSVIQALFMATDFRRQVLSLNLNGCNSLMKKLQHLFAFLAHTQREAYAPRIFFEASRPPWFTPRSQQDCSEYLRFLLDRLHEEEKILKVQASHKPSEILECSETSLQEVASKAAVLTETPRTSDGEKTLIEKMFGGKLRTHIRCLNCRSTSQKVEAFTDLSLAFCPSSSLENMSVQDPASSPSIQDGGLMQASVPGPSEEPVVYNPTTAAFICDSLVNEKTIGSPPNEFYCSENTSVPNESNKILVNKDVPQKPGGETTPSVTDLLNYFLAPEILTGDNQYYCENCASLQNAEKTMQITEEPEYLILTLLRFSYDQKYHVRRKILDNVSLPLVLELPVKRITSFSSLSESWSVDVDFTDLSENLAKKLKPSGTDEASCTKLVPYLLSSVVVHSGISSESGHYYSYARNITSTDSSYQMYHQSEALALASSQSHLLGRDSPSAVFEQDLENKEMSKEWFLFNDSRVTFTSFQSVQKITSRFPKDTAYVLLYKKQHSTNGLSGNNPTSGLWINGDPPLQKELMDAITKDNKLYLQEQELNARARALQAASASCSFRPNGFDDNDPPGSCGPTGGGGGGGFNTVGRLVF
Outline: as §1

[4] = biological target: T3, USP39 (UniProt Q53GS9)
T3 sequence (whole entry): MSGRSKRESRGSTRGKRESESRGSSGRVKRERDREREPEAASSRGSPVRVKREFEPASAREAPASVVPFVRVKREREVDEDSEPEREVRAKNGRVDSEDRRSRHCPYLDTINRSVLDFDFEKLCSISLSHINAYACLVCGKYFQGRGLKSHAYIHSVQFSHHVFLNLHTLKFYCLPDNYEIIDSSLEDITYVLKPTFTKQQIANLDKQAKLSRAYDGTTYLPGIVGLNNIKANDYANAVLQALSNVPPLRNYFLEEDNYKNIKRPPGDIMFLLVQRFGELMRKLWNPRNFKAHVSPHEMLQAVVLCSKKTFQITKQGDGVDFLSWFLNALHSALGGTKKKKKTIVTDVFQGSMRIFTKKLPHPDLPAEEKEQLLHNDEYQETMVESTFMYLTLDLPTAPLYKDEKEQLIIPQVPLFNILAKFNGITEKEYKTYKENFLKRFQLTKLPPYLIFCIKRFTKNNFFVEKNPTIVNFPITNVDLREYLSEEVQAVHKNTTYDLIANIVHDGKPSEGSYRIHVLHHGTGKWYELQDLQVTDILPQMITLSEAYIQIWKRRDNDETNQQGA
Outline: as §1

[5] = biological target: T4, USP4 (UniProt Q13107)
T4 sequence (whole entry): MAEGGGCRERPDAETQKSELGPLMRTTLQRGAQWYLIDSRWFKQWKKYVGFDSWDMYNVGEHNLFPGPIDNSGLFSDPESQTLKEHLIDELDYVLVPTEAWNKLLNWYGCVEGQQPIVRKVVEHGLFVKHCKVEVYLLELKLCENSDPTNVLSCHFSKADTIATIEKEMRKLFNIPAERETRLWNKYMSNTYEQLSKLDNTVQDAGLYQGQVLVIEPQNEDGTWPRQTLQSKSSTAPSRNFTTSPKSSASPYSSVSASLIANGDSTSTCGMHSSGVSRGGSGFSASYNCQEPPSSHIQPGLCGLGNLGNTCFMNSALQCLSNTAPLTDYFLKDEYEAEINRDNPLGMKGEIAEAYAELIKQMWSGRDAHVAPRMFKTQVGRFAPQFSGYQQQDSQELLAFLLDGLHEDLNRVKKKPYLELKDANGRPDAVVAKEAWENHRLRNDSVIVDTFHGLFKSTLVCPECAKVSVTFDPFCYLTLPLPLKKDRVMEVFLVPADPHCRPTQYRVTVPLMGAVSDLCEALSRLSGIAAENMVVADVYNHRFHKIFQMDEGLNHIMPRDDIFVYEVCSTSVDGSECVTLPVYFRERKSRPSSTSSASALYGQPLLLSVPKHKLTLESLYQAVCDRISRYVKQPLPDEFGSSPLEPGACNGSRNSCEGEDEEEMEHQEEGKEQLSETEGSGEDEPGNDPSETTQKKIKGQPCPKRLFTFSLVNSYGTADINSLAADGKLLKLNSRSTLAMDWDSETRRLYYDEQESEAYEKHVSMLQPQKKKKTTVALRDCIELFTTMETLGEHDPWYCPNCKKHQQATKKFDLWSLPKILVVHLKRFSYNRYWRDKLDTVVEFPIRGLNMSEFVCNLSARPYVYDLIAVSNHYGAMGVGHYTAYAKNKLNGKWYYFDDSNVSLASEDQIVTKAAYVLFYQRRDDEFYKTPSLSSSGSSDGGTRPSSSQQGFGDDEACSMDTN
Outline: as §1

Measured: log2 ratio of Biotin-Ahx-Ub-VS probe labelling

Cc1nnc(C(NC(=O)CCl)c2ccccc2)n1C (stereo not given)
inactive: [1] 0.334 | [2] 0.114 | [3] 0.538 | [4] 0.132 | [5] 0.55
